# Compounds with a hit are over-represented: about 31% of the library has one in this group of screens.
# CYP2C19 activ: human CYP2C19 activators, primary screen, biochemical, luminescence; Cytochrome P450 2C19 (Homo sapiens), P33261; recombinant CYP2C19, luciferin-H EGE luminescence; active compounds read high; 0 = fully inhibited enzyme, 1 = untreated enzyme; activation factor at 5 µM; 96,000 tested, under 10 active; AID 1025, 2008;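 active = activation factor of at least 2 at 5 µM in the primary screen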;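 also: 0 = wells with 2.5 mM tranylcypromine and 1 = vehicle-only wells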
# CYP2C9 inh: blockers of cytochrome P450 2C9 activity – biochemical, luminescence, ADME assay, primary screen. AID 777, 2007. CYP2C9 Supersomes, luciferin-H conversion. inhibition, % at 5 µM. 20% of 96,000 active;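 active = blocking of liver enzyme CYP2C9 beyond about 50% at 5 µM, limit read from the data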
# CYP2C9 act: human CYP2C9 activators, primary screen, biochemical, luminescence. Cytochrome P450 2C9 (Homo sapiens), P11712. recombinant CYP2C9, luciferin-H conversion; active compounds read high; factor 1 = untreated enzyme, 0 = blocked. activation factor at 5 µM. 1.4% of 96,000 active. AID 1024, 2008;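 active = activation factor of 2 or more for CYP2C9 at a 5 µM dose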;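 also: 0 = sulfaphenazole-blocked wells and 1 = vehicle-only wells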
# CYP2C19 inh: blockers of cytochrome P450 2C19 activity – biochemical, luminescence, ADME assay, primary screen | P33261 | inhibition, % at 5 µM | 21% of 96,000 active | CYP2C19 Supersomes, luciferin-H EGE luminescence, 30 min;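 active = CYP2C19 inhibition above a set limit at 5 µM in the primary screen, cut at about 50% in these data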;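 also: plate controls were negative control wells for no effect and 2.5 mM tranylcypromine positive control for full effect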
# PLAP act: PLAP enzyme activators, biochemical, luminescence, HTS | activation fold at 20 µM | 1.2% of 96,000 active | purified PLAP enzyme, luminescent substrate read-out; active compounds read high; in the data active = activation fold above about 2
# Target sequence (P05187 whole entry, looked up): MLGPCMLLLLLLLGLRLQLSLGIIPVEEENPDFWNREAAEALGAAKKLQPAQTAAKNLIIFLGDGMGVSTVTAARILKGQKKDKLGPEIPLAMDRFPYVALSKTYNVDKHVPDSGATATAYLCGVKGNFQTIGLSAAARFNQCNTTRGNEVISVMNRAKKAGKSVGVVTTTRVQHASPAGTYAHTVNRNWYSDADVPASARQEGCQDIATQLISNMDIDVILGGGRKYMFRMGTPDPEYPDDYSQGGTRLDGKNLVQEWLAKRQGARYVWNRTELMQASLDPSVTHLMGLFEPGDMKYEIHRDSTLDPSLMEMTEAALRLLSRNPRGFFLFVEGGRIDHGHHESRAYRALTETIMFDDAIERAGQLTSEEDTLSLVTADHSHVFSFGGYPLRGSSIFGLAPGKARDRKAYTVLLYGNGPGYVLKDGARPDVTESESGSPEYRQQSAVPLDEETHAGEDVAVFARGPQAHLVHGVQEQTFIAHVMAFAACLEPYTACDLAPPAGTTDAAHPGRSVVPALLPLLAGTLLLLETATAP
# Starred values were filed as active, the others as inactive.
SMILES,CYP2C19 activ,CYP2C9 inh,CYP2C9 act,CYP2C19 inh,PLAP act
Cc1ccc(NC(=O)CSc2nnc([C@@H](N)Cc3c[nH]c4ccccc34)o2)c(C)c1,0.7,49,0.5,32,1.6
O=C1C2CCCN2C(c2cccs2)N1c1ccccn1 (stereo not given),1.1,-13,1.1,-10,1.1
O=C(CSc1ccccc1)N1CCC2(CC1)OCCO2,0,23,0.8,98*,1
O=C(c1ccc2c(=O)n(Cc3ccc4c(c3)OCO4)c(=S)[nH]c2c1)N1CCC2(CC1)OCCO2,1,26,0.7,-2,1.2
O=C(CN1CCN(Cc2cccc(Cl)c2)C1=O)N1CCC2(CC1)OCCO2,1.2,5,0.9,-18,0.9
Cc1cccn2c(=O)c3c(nc12)N1CCC(Cc2ccccc2)CC1C1(C3)C(=O)N(C)C(=O)N(C)C1=O (stereo not given),0.6,91*,0.1,42,1.4
CC(=NCc1cccnc1)c1c(O)n(-c2ccccc2)c(=O)[nH]c1=O,0.4,17,0.8,57*,1
CC(O)(CS(=O)(=O)c1cccc(C(F)(F)F)c1)C(=O)Nc1cccc(C(F)(F)F)c1 (stereo not given),0.5,-90,1.9,51*,1.1
CCOC(=O)C1C(=O)NC23CCCC2C1c1ccccc1O3 (stereo not given),0.9,2,1,12,1
CC(O)(CS(=O)(=O)c1ccccc1)C(=O)Nc1ccc(C(F)(F)F)cc1 (stereo not given),0.4,9,0.9,65*,1.2
O=C(Cn1c(=O)c(C(F)(F)F)nc2ccccc21)N1CCC2(CC1)OCCO2,1.1,0,1,-10,1
O=C(Nc1ccc(F)cc1F)c1cccnc1Oc1cccc(C(F)(F)F)c1,0.8,18,0.8,18,0.8
CCCCOP(=O)(OCCCC)/C(C#N)=C(/C)O,1,19,0.8,-1,1.1
CCCCn1c(O)c(C(CC)=NCc2cccnc2)c(=O)[nH]c1=O,0.1,60*,0.4,91*,0.9
COc1ccc(CCNCc2ccc(F)cc2)cc1OC,0.5,-16,1.2,52*,1
Cc1nc2ccc(Cl)cn2c1P(=S)(N1CCOCC1)N1CCOCC1,1,15,0.8,5,1.4
CCOC(=O)c1ccc(N2C(=O)CC(N3CC=C(c4ccc(F)cc4)CC3)C2=O)cc1 (stereo not given),0.6,64*,0.4,37,1.7
O=C(Cn1ncc2c3ccccc3n(Cc3cccc(Cl)c3)c2c1=O)N1CCC2(CC1)OCCO2,0.2,91*,0.1,79*,1.5
OCC12COC3c4ccccc4C(OC1)N32 (stereo not given),0.9,-5,1,6,1

# Compound activity from PubChem.
